Compound activity deposited in PubChem by National Center for Advancing Translational Sciences (NCATS).
Many of the other results were omitted from the sample, so hits are more common in it than they were.
Shiga inhibitor: blocks Shiga toxin action in Vero cells | Vero cells, Shiga toxin protein synthesis inhibition reporter | inhibition, % at 38.7 µM | hit rate 9.2% among 290,000; in the data active = inhibition mostly above about 28%, no sharp cut-off; inactive = mostly below about 43%; note: 0% is about no effect
Cycloheximide cs: affects cycloheximide protein synthesis inhibition readout, counter-screen; cell reporter, cycloheximide protein synthesis inhibition counterscreen; max response, %; hit rate 12% among 300,000; AID 2314; in the data active = max response mostly above about 13%, no sharp cut-off; inactive = mostly below about 14%; note: read at 38.3 µM for the half of the compounds with a filed dose; 0% is about no effect
AmpC inh detg: inhibitors of E. coli AmpC beta-lactamase with detergent; Potency, µM (titrated, usually from 114 µM), without a hit: at the top dose activity change, negative = inhibition, hits mostly inhibitors; hit rate 0.041% among 370,000; AmpC hydrolysis of nitrocefin, absorbance 480 nm, 0.01% Triton; P00811; AID 485294;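 note: potency is the fitted concentration of half-maximal effect; 0% = no-compound wells and -100% = no-enzyme wells; nearly all actives have a fitted effect of over 25% in size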
Target sequence (P00811 whole entry, looked up): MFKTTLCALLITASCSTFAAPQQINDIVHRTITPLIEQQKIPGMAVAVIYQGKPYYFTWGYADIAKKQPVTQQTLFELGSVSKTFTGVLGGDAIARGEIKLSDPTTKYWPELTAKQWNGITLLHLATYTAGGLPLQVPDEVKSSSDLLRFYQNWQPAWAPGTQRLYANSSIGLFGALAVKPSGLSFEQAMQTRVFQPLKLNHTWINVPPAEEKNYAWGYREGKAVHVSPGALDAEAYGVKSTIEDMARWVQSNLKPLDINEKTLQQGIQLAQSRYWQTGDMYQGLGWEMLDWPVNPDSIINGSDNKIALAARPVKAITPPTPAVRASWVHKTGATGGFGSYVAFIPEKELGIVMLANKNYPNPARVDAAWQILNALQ
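20 mM phosphate pH 7.0 + 0.01% (detergent screen) or 0.0001% Triton X-100; 5.3 nM AmpC reagent; cpd preinc 15 min RT; nitrocefin (800 uM stock) to start; A480 q20 s × 4 min; Activity was normalised to no-enzyme and no-compound control wells.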
NS1 inh: inhibitors of influenza NS1 protein function | Potency, µM (titrated, usually from 46.1 µM), for the others: at the highest dose activity, positive = more growth | hit rate 0.4% among 270,000; calls by dose curve; note: potency is the fitted concentration of half-maximal effect; actives are rising curves; nearly all actives have a fitted effect of over 50% in size
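Growth recovery, yeast-based: influenza A NS1 expressed in S. cerevisiae causes slow growth, and suppressors are detected by OD600. The parent strain without NS1 is used as positive control.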
AmpC no deterg: AmpC beta-lactamase inhibition without detergent | Potency, µM (doses to about 57.1 µM), for inactives: at the highest dose activity change, negative = inhibition, usual class: inhibitors | hit rate 0.52% among 330,000 | AID 485341 | P00811 | AmpC nitrocefin hydrolysis, absorbance 480 nm, 0.0001% Triton;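 note: potency is the fitted concentration of half-maximal effect; plate controls were no compound for no effect and no enzyme for full effect; nearly all actives have a fitted effect of over 20% in size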
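AmpC (5.3 nM in the dispensed reagent) in 20 mM phosphate pH 7.0 with 0.01% (detergent screen) or 0.0001% Triton X-100 was preincubated with compounds for 15 min at room temperature. Nitrocefin was then added from an 800 uM solution, and hydrolysis was followed at 480 nm.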
The depositor's hits bear a star; ? = inconclusive; · = no result given; [ ] = dose if it differs, or a comment. Unless noted, calls come from the whole dose curve; as a rule, active = well fitted curve in the direction sought with a large enough effect; inconclusive = small, poorly fitted or top-dose-only effect, or another doubt; inactive = no such curve, though single readings can be large; an effect the other way counts as inactive or inconclusive.

SMILES | Shiga inhibitor | Cycloheximide cs | AmpC inh detg | NS1 inh | AmpC no deterg
COC(=O)CN1C(=O)CC(C)(C)S(=O)c2ccccc21 (stereo not drawn) | -7 | -4 | ? | 9% | 1.3µM*
COc1cccc(Nc2nc(-c3sc(NC(=O)c4ccccc4)nc3C)cs2)c1 | 71* | 13 | 5% | 2% | -31%
O=C(/C=C/c1ccco1)Nc1ccc(Oc2ccc(Cl)cc2)cc1 | 0 | -3 | -1% | -9% | -58%
CCc1ccccc1NC(=O)Nc1ccsc1C(=O)OC | 28 | 13 | ? | -24% | -36%
CCOC(=O)c1ccc2nc(NC(=O)c3cccs3)sc2c1 | 44* | 39* | 2% | 4% | -46%
COCC(=O)N1CCCC(N(C)CCc2ccc(OC)c(OC)c2)C1 (stereo not drawn) | · | 18* | -4% | 16% | -17%
Cc1ccccc1NC(=S)NC(=O)C1CCCCC1 | 45 | 19* | 3% | 3% | -31%
O=C(O)c1c2c(nc3ccccc13)/C(=C/c1ccc(OC(F)F)cc1)CCC2 | 58* | 23* | -7% | -9% | -20%
O=C1NC(=O)C(=Cc2cccc(OCCOc3ccccc3)c2)C(=O)N1 | 65* | 44* | 5% | -7% | -27%
CCCCCCCNC1=CC(=O)CC(c2ccco2)C1 (stereo not drawn) | 13 | 19* | ? | -21% | -6%
CCn1c(=O)c2cc(C(=O)Nc3cccc(C(F)(F)F)c3)sc2c2ccccc21 | · | · | 15% | · | ·
c1ccc(-c2nc(N3CCCCCC3)c3ccccc3n2)nc1 | -5 | -2 | 3% | -107% | -1%
O=C1COc2ccc(C(=O)COC(=O)c3ccco3)cc2N1 | 42* | 27* | -6% | -3% | -15%
O=C(NCCSCc1ccccc1Cl)C1CCN(S(=O)(=O)Cc2ccccc2)CC1 | · | · | 23% | · | ·
Cc1cccc(C(=O)NNC2=C(C(=O)C(F)(F)F)CCC2)c1O | 17 | 15 | -5% | -57% | -36%
NCCCC(O)(P(=O)(O)O)P(=O)(O)O | 10 | -4 | · | · | ·
CC(C)Cc1cc(C(=O)NCc2cccnc2)no1 | 13 | 25* | -16% | -92% | -7%
Cn1ncc(Cl)c1C(=O)Nc1ccc2c(c1)CCC2 | 77* | 44* | -8% | -8% | -11%
CC(C)=C(C#N)c1nc2ccccc2s1 | -2 | 17 | 1% | -8% | -23%
CCC(=O)Nc1cc2nn(-c3ccc(C)cc3)nc2cc1C | 109* | 44* | ? | · | -17%
CCCCC(NC(=O)COc1cc2c(c3oc(=O)cc(C)c13)CCC(C)(C)O2)C(=O)O (stereo not drawn) | 1 | -3 | -6% | 15% | -16%
CCN(CC)S(=O)(=O)c1cccc(NC2=NCC(C)S2)c1 (stereo not drawn) | 42 | 12 | -11% | · | -42%
CCOc1ccc2nc(NC(=S)NCc3ccccc3)sc2c1 | 0 | 10 | ? | 2% | -44%
CCC(C)c1ccccc1OCC(=O)Nc1ccc(S(=O)(=O)Nc2cc(C)on2)cc1 (stereo not drawn) | · | · | 22% | · | ·
Cc1cc(C)cc(NC(=S)NC(=O)C2CC2)c1 | -22 | 10 | -3% | 7% | -29%
SMILES | Shiga inhibitor | Cycloheximide cs | AmpC inh detg | NS1 inh | AmpC no deterg
O=C(OCCN1CCCCC1)c1ccccc1Br | 40 | 35* | -3% | 2% | -13%
O=C(COc1ccc(Cl)cc1)N(Cc1ccco1)c1ccccn1 | · | · | 13% | · | ·
CC(=O)c1ccc(-n2c(CCC(=O)O)ccc2-c2ccccc2)cc1 | -3 | -6 | -2% | 5% | -15%
CCCSc1nc2cc(C)c(C)cc2n1CC(C)O (stereo not drawn) | 72* | 26* | -3% | -7% | -7%
O=C(COC(=O)c1cccnc1Cl)c1ccc(F)cc1 | 97* | 22* | -11% | 4% | -15%[2.29 µM]
COc1ccc(NS(=O)(=O)c2ccc(N3CCCC3)c(NC(=S)Nc3cccc(S(=O)(=O)N(C)C)c3)c2)cc1 | 63* | 33* | -8% | ? | -21%
c1ccc2[nH]c(CCCCc3nc4ccccc4[nH]3)nc2c1 | 12 | 4 | -13% | 6% | -44%
c1ccc(Oc2nc(-c3ccccn3)nc3ccccc23)cc1 | 35* | 36* | -7% | -59% | 49%
Cc1ccc(-c2nc3cccnc3s2)cc1NC(=O)C1c2ccccc2Oc2ccccc21 | 29 | 30* | -20% | 12% | -2%
COC(=O)c1sccc1NC(=O)NC1CCCCC1 | 31 | 47* | 6% | · | -21%
C(#Cc1ccccc1)CN1CCCCC1 | 10 | 15 | 4% | 1% | -20%
O=C(O)c1cccc(Nc2ncnc3scc(-c4ccccc4)c23)c1 | · | · | 0% | · | ·
O=C(CSc1nnc(NC(=O)c2ccccc2F)s1)NCc1ccc(F)cc1 | 107* | 41* | ? | 7% | -21%
CCCNS(=O)(=O)c1ccc(OCC(=O)NCC2CCCO2)cc1 (stereo not drawn) | -9 | -7 | -11% | -6% | -13%
CC(C)c1ccc(C(=O)NC(=S)Nc2ccc3[nH]c(=O)[nH]c3c2)cc1 | 5 | -2 | 1% | 4% | 8.9µM*
CN(C)c1nnc(-c2ccc(Cl)cc2)o1 | 49* | 39* | ? | · | -7%
O=C(Oc1ccccc1C(=O)N1CCOCC1)c1ccc(Br)cc1 | -13 | -3 | 1% | -1% | 27%
Cc1ccc(OCCOc2cccc(C=C3C(=O)NC(=O)NC3=O)c2)c(C)c1 | 110* | 110* | -6% | -74% | -17%
Cc1ccc(NC(=O)Cn2c(=O)ccc3cc(S(=O)(=O)N4CCCC4)ccc32)cc1C | · | · | 3% | · | ·
CC(C)N(C(=O)COC(=O)c1cccnc1Cl)c1ccccc1 | · | · | · | · | -2%
COc1ccccc1C(=O)Nc1nnc(SCC(=O)NCc2ccco2)s1 | 63* | 43* | 5% | -1% | 26%
Cc1ccc(NC2=C(Cl)C(=O)OC2OC(=O)c2ccc(C)cc2)cc1 (stereo not drawn) | 18 | 7 | 8.9µM* | · | -47%
CCN(CC)C(=O)C1=C(C)Nc2nc3ccccc3n2C1c1cccc(Cl)c1 (stereo not drawn) | · | · | 22% | · | ·
Cn1ncc([N+](=O)[O-])c1C(=O)Nc1ccc(-c2nc3ccccc3o2)cc1 | 41* | 24* | -1% | · | 24%
Cn1c(C(=O)N2CCCCCC2)cc2c(=O)n(C)c3ccccc3c21 | 35 | 20* | -1% | -57% | 22%
SMILES | Shiga inhibitor | Cycloheximide cs | AmpC inh detg | NS1 inh | AmpC no deterg
COc1ccc(-n2nc3cc(C)c(NC(=S)NC(=O)c4ccccc4C)cc3n2)cc1 | 112* | 30* | -1% | 4% | -11%
COc1ccccc1NC(=O)c1coc(=O)c(Br)c1 | 104* | 77* | -2% | 0% | -13%
COc1ccc2c(c1OC)C(=O)N1N=C(c3ccc(F)cc3)CC21 (stereo not drawn) | 21 | 10 | 3% | -4% | -11%
O=C(c1ccc(Cl)cc1)n1nc(-c2ccccc2)nc1NCc1ccco1 | · | · | -2% | · | ·
O=C(CS(=O)(=O)c1ccccc1)c1cc2ccccc2oc1=O | 63* | 32* | -11% | -12% | -32%
S=C(NCCN1CCOCC1)Nc1ccc(-c2nc3ccccc3[nH]2)cc1 | 177* | 28* | -3% | · | -41%
